In PubChem BioAssay (NCI):
Compounds without any hit were thinned out: in the full panel of roughly 83,000, 20% have a hit.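 The endpoint reported here, percent growth, reads 100 for growth as untreated, 0 for no net growth and -100 for all cells dead.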 Activity calls are given as the source filed them. The calls were made as follows: active = growth percent below 10; inactive = the rest.

system: U251 CNS; assay: NCI-60 one-dose screen, 48 h (100 = growth as untreated, 0 = no growth, -100 = all killed); conditions: 10 µM unless noted

| Compound | growth |
| --- | --- |
| C=C1C(=O)O[C@H]2[C@H]1CC/C(COC(=O)NCCc1cccc(OC)c1)=C\CC[C@@]1(C)O[C@@H]21 | 66% (inactive) |
| COc1ccccc1OCC(=O)Nc1sc2c(c1C(N)=O)CCC2 | 60.9% (inactive) |
| CCc1c(C(=O)Nc2ccc3ccccc3c2)[nH]c(C)c1C(C)=O | 98.3% (inactive) |
| CCC(=O)Oc1ccc2c(c1)CC[C@@H]1[C@@H]2CC[C@]2(C)C[C@H](OC(=O)CC)C[C@@H]12 | 48.3% (inactive) |
| COC(=O)CCCCN=Cc1c(O)c(O)c(C(C)C)c2cc(C)c(-c3c(C)cc4c(C(C)C)c(O)c(O)c(C=NCCCCC(=O)OC)c4c3O)c(O)c12 | 11.1% (inactive) |
| COc1ccc2c(c1)C(C)Cc1c(N(C)C)ncnc1N2C (centres undefined) | 28% (inactive) |
| Cc1ccc(S(=O)(=O)OCC(=O)Nc2ccc(C(=O)O)c(O)c2)cc1 | 96.7% (inactive) |
| O=C(O)c1ccc(-n2cc(CNc3ccc(C(F)(F)F)cc3)c(-c3ccccc3)n2)cc1 | 81% (inactive) |
| Cc1cc(C(=O)CSc2nc3ccccc3c(=O)[nH]2)c(C)n1C | 96.2% (inactive) |
| CC/C=C\C[C@H](O)C/C=C1/C(=O)C(Cl)=C[C@@H]1C/C=C\CCCC(=O)OC | -75.7% (active) |
| CCSc1nnc(Nc2ccc(C(C)C)cc2)s1 | 66% (inactive) |
| Cc1ccc2nc(-c3c(N)n[nH]c3CCCO)[nH]c(=O)c2c1 | 105% (inactive) |
| COc1cc(C(=O)N2CCN(C(=O)c3ccco3)CC2)c(N)cc1OCc1ccccc1 | 99.1% (inactive) |
| O=C(Nc1cccc(Cl)c1)c1cc([N+](=O)[O-])ccc1O | 47.5% (inactive) |
| O=C(CNC(=O)c1cccc2ccccc12)Nc1ccccc1Oc1ccccc1 | 11.5% (inactive) |
| Nc1cccc2c1CN(C1CCC(=O)NC1=O)C2=O (centres undefined) | 97% (inactive) |
| Nc1ccc(S(=O)(=O)c2ccc(Cl)cc2)cc1 | 105% (inactive) |
| CNC(=O)c1cc(Oc2ccc3c(c2)sc2nc(-c4ccc(Cl)cc4)cn23)ccn1 | 69.5% (inactive) |
| Cc1cc(C)c2c(=O)[nH]c(SCC(=O)Nc3cccc(S(=O)(=O)N(C)C)c3)nc2n1 | 108% (inactive) |
| CSc1ccccc1C#C/C=C\C#Cc1ccccc1N1CCCC1=O | 34.3% (inactive) |

| Compound | growth |
| --- | --- |
| O=S(=O)(NCCCNc1cc(-c2cn(-c3ccccc3)nc2-c2cccc(O)c2)ccn1)c1ccc(Cl)cc1 | 13.8% (inactive) |
| CC(=O)Oc1cccc(OC(C)=O)c1OC(C)=O | 95.6% (inactive) |
| C=C1C(=O)O[C@H]2[C@H]1CC/C(COC(=O)NCCc1ccc(Br)cc1)=C\CC[C@@]1(C)O[C@@H]21 | 41.2% (inactive) |
| O=S=Nc1ccc([N+](=O)[O-])cc1 | 91.6% (inactive) |
| COc1ccc(N=C2NN=C(c3ccc(F)cc3)CS2)cc1OC | 87.4% (inactive) |
| NC(C(=O)O)C(O)c1ccc(OCc2ccccc2)c(OCc2ccccc2)c1 (centres undefined) | 91% (inactive) |
| CC/C=C\C[C@H]1C/C=C2/C(=O)C(Cl)=C[C@@H]2C/C=C\CCCC(=O)O1 | -79.2% (active) |
| Cc1sc2nc(CSc3nnc(-c4ccco4)o3)[nH]c(=O)c2c1C | 88% (inactive) |
| O=S(=O)(NCCCNc1cc(-c2cn(-c3ccccc3)nc2-c2cccc(O)c2)ccn1)c1cccc2ccccc12 | 35.2% (inactive) |
| CN(C)c1nc(N)c(N=O)c(N)n1 | 103% (inactive) |
| O=C1NC(Cc2c[nH]c3ccccc23)C(=O)N1Cc1ccc(Cl)cc1 (centres undefined) | 94.1% (inactive) |
| COC(=O)c1ccc(C)cc1 | 94.9% (inactive) |
| COC(=O)CCCCCN=Cc1c(O)c(O)c(C(C)C)c2cc(C)c(-c3c(C)cc4c(C(C)C)c(O)c(O)c(C=NCCCCCC(=O)OC)c4c3O)c(O)c12 | 3.85% (active) |
| O=S(=O)(NCCCNc1nccc(-c2c(-c3ccc(F)c(O)c3)nc3sccn23)n1)c1ccc(Cl)cc1 | 84.5% (inactive) |
| COc1ncc(-c2ccc3ncnc(Nc4cccc(Cl)c4)c3c2)cc1N(S(C)(=O)=O)S(C)(=O)=O | 82.1% (inactive) |
| CC(Br)C(O)c1cc2c(cc1Br)OCO2 (centres undefined) | 102% (inactive) |
| O=S(=O)(NCCCNc1cc(-c2cn(-c3ccccc3)nc2-c2cccc(O)c2)ccn1)c1ccc(Br)cc1 | 4.89% (active) |
| COc1ccc2c(c1)NC(=O)CN2c1nc(C)nc2ccccc12 | 16.2% (inactive) |
| NC(=O)c1c(NC(=O)c2ccc3c(c2)OCO3)sc2c1CCC(=O)C2 | -9.21% (active) |
